The record followed here is PubChem BioAssay (NCATS).

Assay [1] in a line: Quantitative High-Throughput drug screen in 47 multiple myeloma cell lines against the NCATS MIPE library collection: Karpas620_DSMZ cell viability assay (AID 1918959). Note: nearly all actives have a fitted effect of over 30% in size. In short, it runs like this: (§1)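 Luminescent ATP measurement with CellTiter-Glo gives viability, scaled between DMSO-only wells (100%) and media-only wells (0%). Cells, 500 per well, faced library compounds for 48 hours at 37C.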

The nature of assay [2]: Quantitative High-Throughput drug screen in 47 multiple myeloma cell lines against the NCATS MIPE library collection: KMM1_JCRB cell viability assay (AID 1918960). Note: nearly all actives have a fitted effect of over 30% in size. In short, it runs like this:
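Myeloma cells at 500 per well in 1536-well format treated with MIPE 4.0 library by pin transfer for 48 h at 37C, 5% CO2. Viability from ATP luminescence (CellTiter-Glo), normalized to DMSO (100%) and media-only (0%) wells.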

The nature of assay [3]: Quantitative High-Throughput drug screen in 47 multiple myeloma cell lines against the NCATS MIPE library collection: KHM11_PLB cell viability assay (AID 1918962). Note: nearly all actives have a fitted effect of over 35% in size. In short, it runs like this:
as §1

Assay [4] can be described thus: Quantitative High-Throughput drug screen in 47 multiple myeloma cell lines against the NCATS MIPE library collection: JIM3_ECACC cell viability assay (AID 1918963; note: nearly all actives have a fitted effect of over 35% in size). In short, it runs like this: as §1
Assay [5] can be described thus: Quantitative High-Throughput drug screen in 47 multiple myeloma cell lines against the NCATS MIPE library collection: JIM1_ECACC cell viability assay (AID 1918964). The method in brief: (§2)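 CellTiter-Glo luminescence (ATP) after 48 h compound exposure, 37C/5% CO2; 500 cells/well; MIPE 4.0 approved/investigational drugs pinned in; DMSO = 100%, media only = 0% viability.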

Assay [6] can be described thus: Quantitative High-Throughput drug screen in 47 multiple myeloma cell lines against the NCATS MIPE library collection: INA6_PLB cell viability assay (AID 1918965; note: nearly all actives have a fitted effect of over 55% in size). The method in brief:
(§3)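 Steps: seed 500 cells per well; pin-transfer MIPE 4.0 library; incubate 48 h at 37C, 5% CO2, humidified; add CellTiter-Glo, 5 min room temperature; read luminescence.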

A short description of assay [7]: Quantitative High-Throughput drug screen in 47 multiple myeloma cell lines against the NCATS MIPE library collection: Karpas25_ECACC cell viability assay (AID 1918968; note: nearly all actives have a fitted effect of over 35% in size). In short, it runs like this:
as §2

Assay [8] can be described thus: Quantitative High-Throughput drug screen in 47 multiple myeloma cell lines against the NCATS MIPE library collection: KMS27_JCRB cell viability assay (AID 1918970). Note: nearly all actives have a fitted effect of over 30% in size. Conditions: KMS27 myeloma cells, CellTiter-Glo ATP viability, 48 h; viability (% of DMSO): at 45.8 µM (top of the series). The method in brief:
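Each line is seeded at 500 cells per well and treated with library compounds for 48 hours under 37 °C, 5% CO2. CellTiter-Glo is then added for 5 min at room temperature before median relative luminescence is recorded.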
(In general: Cellular ATP, detected with luciferase, serves as a proxy for viable cell number.)

Assay [9] in a line: Quantitative High-Throughput drug screen in 47 multiple myeloma cell lines against the NCATS MIPE library collection: KMS12PE_JCRB cell viability assay (AID 1918972). Note: nearly all actives have a fitted effect of over 30% in size. The method in brief: as §3
Assay [10] in a line: Quantitative High-Throughput drug screen in 47 multiple myeloma cell lines against the NCATS MIPE library collection: KMS20_JCRB cell viability assay (AID 1918973). Note: nearly all actives have a fitted effect of over 45% in size. The method in brief: as §2
Assay [11] can be described thus: Quantitative High-Throughput drug screen in 47 multiple myeloma cell lines against the NCATS MIPE library collection: KMS26_JCRB cell viability assay (AID 1918975). Note: nearly all actives have a fitted effect of over 45% in size. In short, it runs like this:
(§4)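 Inhibition of cell viability is measured here. Each line was plated at 500 cells per well, treated with MIPE 4.0 drugs, kept 48 hours at 37C, then assayed for ATP content by CellTiter-Glo luminescence.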

Assay [12] is described as follows: Quantitative High-Throughput drug screen in 47 multiple myeloma cell lines against the NCATS MIPE library collection: NCIH929_DSMZ cell viability assay (AID 1918978). Note: nearly all actives have a fitted effect of over 35% in size. The method in brief: (§5)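 Inhibition of viability over 48 h was scored by ATP content (CellTiter-Glo) in 500-cell wells. Zero and full viability were defined by media-only and DMSO-only wells.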
Assay [13] in a line: Quantitative High-Throughput drug screen in 47 multiple myeloma cell lines against the NCATS MIPE library collection: OCIMY1_PLB cell viability assay (AID 1918979). Note: nearly all actives have a fitted effect of over 35% in size. In short, it runs like this:
as §5

The nature of assay [14]: Quantitative High-Throughput drug screen in 47 multiple myeloma cell lines against the NCATS MIPE library collection: H1112_PLB cell viability assay (AID 1918967; note: nearly all actives have a fitted effect of over 30% in size). The method in brief: as §2
A short description of assay [15]: Quantitative High-Throughput drug screen in 47 multiple myeloma cell lines against the NCATS MIPE library collection: KMS12BM_JCRB cell viability assay (AID 1918971). Note: nearly all actives have a fitted effect of over 35% in size. The method in brief:
as §4

Assay [16] can be described thus: Quantitative High-Throughput drug screen in 47 multiple myeloma cell lines against the NCATS MIPE library collection: Karpas417_ECACC cell viability assay (AID 1918961). Conditions: Karpas417 myeloma viability, CellTiter-Glo ATP luminescence, 48 h; viability (% of DMSO): at 45.8 µM (top of the series). In short, it runs like this: as §3
The nature of assay [17]: Quantitative High-Throughput drug screen in 47 multiple myeloma cell lines against the NCATS MIPE library collection: JJN3_DSMZ cell viability assay (AID 1918966; note: nearly all actives have a fitted effect of over 50% in size). In short, it runs like this:
as §2

A short description of assay [18]: Quantitative High-Throughput drug screen in 47 multiple myeloma cell lines against the NCATS MIPE library collection: MMM1_PLB cell viability assay (AID 1918976). Note: nearly all actives have a fitted effect of over 35% in size. In short, it runs like this:
as §5

A short description of assay [19]: Quantitative High-Throughput drug screen in 47 multiple myeloma cell lines against the NCATS MIPE library collection: MOLP8_DSMZ cell viability assay (AID 1918977). Note: nearly all actives have a fitted effect of over 45% in size. In short, it runs like this:
as §5

Assay [20] can be described thus: Quantitative High-Throughput drug screen in 47 multiple myeloma cell lines against the NCATS MIPE library collection: KMS21BM_JCRB cell viability assay (AID 1918974). The settings on record: ATP luminescence, 48 h; viability: at 45.8 µM (top of the series). The method in brief:
as §2

Records with an inconclusive call do not appear. Active and inactive are the calls of the source. Calls come from the whole dose curve; as a rule, active = well fitted curve in the direction sought with a large enough effect; inconclusive = small, poorly fitted or top-dose-only effect, or another doubt; inactive = no such curve, though single readings can be large; an effect the other way counts as inactive or inconclusive.
Potency is the fitted concentration of half-maximal effect.

In the case of `OCc1ccccc1O[C@@H]1O[C@H](CO)[C@H](O)[C@H](O)[C@H]1O`, the Potency entry in [1], in assay [2], in assay [3], in assay [4], in [5] and in assay [7] was “inactive” each time. The Potency entry in assay [8], in assay [9], in assay [10], in assay [11] and in assay [13] was “inactive” in each case. Also, the values for the Potency in assay [6] and in assay [12] were 13.2 µM (active) and 11.8 µM (active), respectively.
As to `Nc1nc2c(c(=O)[nH]1)N(C=O)[C@H](CNc1ccc(C(=O)N[C@@H](CCC(=O)O)C(=O)O)cc1)CN2`, the Potency result in assay [1], in assay [2], in [3], in assay [4], in [5] and in assay [6] was “inactive” in each case. In addition, the Potency result in [14], in assay [7], in [8], in assay [15], in [9] and in assay [12] was “inactive” each time. Further, in assay [13], the Potency entry is “inactive”.
For `CC(C=CC=C(C)C=CC1=C(C)CCCC1(C)C)=CC=CC=C(C)C=CC=C(C)C=CC1=C(C)CCCC1(C)C`, the Potency is 20.9 µM (active) in assay [1]; 9.35 µM (active) in [16]; 14.8 µM (active) in [17]; 16.6 µM (active) in assay [7]; 11.8 µM (active) in [8]; 13.2 µM (active) in assay [11]. In assay [18], the Potency is 14.8 µM (active). The Potency entry in assay [2], in assay [4] and in assay [15] was “inactive” in each case.
In the case of `COc1cc(C)c(Sc2cnc(NC(=O)c3ccc(CNC(C)C(C)(C)C)cc3)s2)cc1C(=O)N1CCN(C(C)=O)CC1` (stereo unspecified), the Potency is 8.33 µM (active) in [1]; 3.32 µM (active) in assay [2]; 14.8 µM (active) in [3]; 3.72 µM (active) in assay [4]; 1.48 µM (active) in [5]; 14.8 µM (active) in assay [6]. In addition, the Potency in assay [17] is 10.5 µM (active); in [14], 5.9 µM (active); in [7], 4.69 µM (active); in assay [15] it was 16.6 µM (active); in assay [9], 5.26 µM (active); in [10], 3.72 µM (active). Moreover, the Potency is 16.6 µM (active) in assay [11]; 7.43 µM (active) in assay [18]; 8.33 µM (active) in assay [19]; 3.32 µM (active) in assay [12]; 14.8 µM (active) in [13].
`Cc1cnc(Nc2ccc(N3CCN(C)CC3)cc2)nc1Nc1cccc(S(=O)(=O)NC(C)(C)C)c1`: the Potency was 3.72 µM (active) in [1]; 1.66 µM (active) in assay [2]; 1.87 µM (active) in [3]; 3.72 µM (active) in assay [4]; 0.662 µM (active) in assay [5]; 0.418 µM (active) in assay [6]. The Potency in assay [17] is 2.96 µM (active); in assay [14] it was 5.9 µM (active); in assay [15] it was 2.64 µM (active); in assay [9] it was 1.66 µM (active); in [10], 7.43 µM (active); in assay [20], 148 nM (active). Also, the Potency in assay [11] was 6.62 µM (active); in assay [18], 2.96 µM (active); in assay [19] it was 2.09 µM (active); in assay [12] it was 2.35 µM (active).
As for `CNC(=O)c1ccc(Nc2cc(Nc3ccccc3S(=O)(=O)C(C)C)c3cc[nH]c3n2)nc1`, the Potency is 1.32 µM (active) in assay [1]; 1.48 µM (active) in assay [2]; 0.833 µM (active) in [3]; 1.18 µM (active) in [4]; 3.32 µM (active) in [5]; 0.469 µM (active) in assay [6]. Besides, the Potency was 16.6 µM (active) in assay [17]; 4.18 µM (active) in assay [14]; 0.59 µM (active) in [7]; 2.09 µM (active) in assay [8]; 16.6 µM (active) in assay [15]; 1.18 µM (active) in assay [9]. The Potency is 0.935 µM (active) in assay [10]; 418 nM (active) in assay [20]; 18.7 µM (active) in [11]; 11.8 µM (active) in assay [18]; 10.5 µM (active) in [19].
